Source: PubChem BioAssay (NCI)
This is part of a sample that, as a whole, favours compounds with a hit. Of some 79,000 tested, about 15% had one in any assay. Activity calls are given as the source filed them. Cut-off read from the data, not from the text of the source: active = growth inhibition above about 70%; inactive = the rest.

Legend:
[1] = NCI Yeast Anticancer Drug Screen. Data for the rad50 strain (AID 155);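 note: 0% = growth of vehicle-only cultures of the same strain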; details: S. cerevisiae rad50 strain growth inhibition; at 50.0 µM; stronger effect = higher value
Procedure, shortened: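 Compounds were tested on a yeast strain with an engineered DNA damage repair alteration; the reported value is growth inhibition normalised to vehicle treatment.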

[2] = NCI Yeast Anticancer Drug Screen. Data for the mec2-1 strain (AID 157); details: S. cerevisiae mec2-1 strain, at 50.0 µM, stronger effect = higher value
Procedure, shortened: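 Readout is yeast growth inhibition, normalised to vehicle-treated controls, in the mec2-1 strain exposed to compound.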

[3] = NCI Yeast Anticancer Drug Screen. Data for the sgs1 mgt1 strain (AID 161);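 note: 0% = growth of cultures given vehicle only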; details: S. cerevisiae sgs1 mgt1 strain, at 50.0 µM, stronger effect = higher value
Procedure, shortened: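 Yeast cells carrying a defined DNA-repair defect were exposed to test compounds. Growth inhibition was measured relative to vehicle-treated controls.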

[4] = NCI Yeast Anticancer Drug Screen. Data for the cln2 rad14 strain (AID 165);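 note: 0% = growth equal to vehicle treated cultures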; details: S. cerevisiae cln2 rad14 strain, at 50.0 µM, stronger effect = higher value
Procedure, shortened: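 Relative to vehicle controls, growth inhibition of compound-treated cln2 rad14 yeast was recorded.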

[5] = NCI Yeast Anticancer Drug Screen. Data for the bub3 strain (AID 167); details: S. cerevisiae bub3 mutant strain, at 50.0 µM, stronger effect = higher value
Procedure, shortened: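 Growth of a checkpoint-deficient yeast mutant is measured after compound exposure. Values represent inhibition relative to vehicle.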

[6] = NCI Yeast Anticancer Drug Screen. Data for the mlh1 rad18 strain (AID 175); details: S. cerevisiae mlh1 rad18 strain growth inhibition; at 50.0 µM; stronger effect = higher value
Procedure, shortened: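 Test agents were incubated with a yeast strain of defined genotype (DNA damage repair defect). Inhibition of growth was derived by comparison with vehicle-exposed cultures.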

Measured: growth inhibition

CC(=O)OC/C(C)=C\CC(C)COC(C)=O (stereo not given)
inactive: [1] -9.25% | [2] 3.35% | [3] 14.4% | [4] 2.4% | [5] -18.6% | [6] -0.75%

COC(=O)C1=C(C)C(=O)CC1
inactive: [1] 16.7% | [2] -1.5% | [3] 11.8% | [4] -11.9% | [5] 13.9% | [6] 14.2%

Cc1cc(CO)c(O)c(CO)c1
inactive: [1] 8.15% | [2] -10.4% | [3] 0.1% | [4] -5.05% | [5] -10.5% | [6] 0.85%

CCC(/C=C\C(C)=O)CC
inactive: [1] -28.3% | [2] -25.2% | [3] -27.6% | [4] 5.35% | [5] -10.6% | [6] -12.8%

Cc1ccc(C(C)C)c(OCC(=O)O)c1
inactive: [1] 15.4% | [2] 12% | [3] 24.2% | [4] 8.65% | [5] -6.85% | [6] 25.6%

Nc1ncnc(Nc2ccccc2)n1
inactive: [1] -6.05% | [2] -28.1% | [3] -4.1% | [4] 15.1% | [5] -5.8% | [6] 7.1%

N#CC1(O)CCCCC1
inactive: [1] 42.6% | [2] 10.6% | [3] 14.7% | [4] 23.2% | [5] 17.9% | [6] 28.4%

CCN(Cc1ccc(Cl)c(Cl)c1)c1ccc2nc(N)nc(N)c2c1C
inactive: [1] 40% | [3] 50.9% | [4] 40.3% | [5] 6.15% | [6] 29.9%
active: [2] 84.6%

OC(CCN1CCCCC1)(c1ccccc1)c1ccccc1
inactive: [1] -29.6% | [2] -21.9% | [3] -41.5% | [4] 16.4% | [5] -20.2% | [6] -18.4%

O=C(CCCl)OCCOc1ccccc1
inactive: [1] -9.85% | [2] 4.3% | [3] -15.1% | [4] 21.9% | [5] -18.5% | [6] 6.55%

CN(C)Cc1ccccn1
inactive: [1] 1.1% | [2] -17% | [3] -4.25% | [4] -5.75% | [5] -13.4% | [6] 2.55%

O=C(Nc1cccc(Cl)c1)c1ccc(Cl)cc1Cl
inactive: [1] 1.95% | [2] 5.85% | [3] 2.2% | [4] -48.5% | [5] 20.6% | [6] 0.1%

Nc1c(O)c(S(=O)(=O)O)c(O)c2c1C(=O)c1ccccc1C2=O
inactive: [1] 27.4% | [2] -2.7% | [3] 31.1% | [4] 30.9% | [5] 34.9% | [6] 33.6%

Cc1nc(O)cc(=O)[nH]1
inactive: [1] 17.7% | [2] -6.9% | [3] -14.2% | [4] -6.95% | [5] -15.3% | [6] 10.1%

CCCCCC#CC(=O)O
inactive: [1] -3.05% | [2] -3.95% | [3] -8.05% | [4] 17.9% | [5] -7.3% | [6] 19.4%

CC(C)=CCC[C@@H](C)[C@H]1CC[C@@]2(C)C3=C(CC[C@]12C)[C@@]1(C)CC[C@H](O)C(C)(C)[C@@H]1CC3
inactive: [1] 12.7% | [2] -24.8% | [3] 21.8% | [4] 9.85% | [5] 11.7% | [6] -7.3%

COC1=C(OC)C(=O)C(SC/C=C(\C)CCCC(C)CCCC(C)CCCC(C)C)=CC1=O (stereo not given)
inactive: [1] -31.8% | [2] -24.4% | [3] -43.5% | [4] 16.6% | [5] -52.6% | [6] -61.1%

CC(C)OCC(CCl)OC(=O)Nc1ccccc1 (stereo not given)
inactive: [1] 49.1% | [2] 11.2% | [3] 27.4% | [4] -29.1% | [5] 35.1% | [6] 31.7%

CCC(=O)Oc1ccc2ccccc2c1
inactive: [1] 49.4% | [2] 32.8% | [3] 28.5% | [4] 14.8% | [5] 17.4% | [6] 29.8%

Oc1ccc(CCC2CCNc3ccccc32)cc1 (stereo not given)
inactive: [1] 0.35% | [2] -1.85% | [3] -14.2% | [4] -11.7% | [5] -3.95% | [6] -3.9%

N=C(N)c1nn(C2OC(CO)C(O)C2O)c2nc[nH]c(=O)c12 (stereo not given)
inactive: [1] 0.75% | [2] -9.5% | [3] 10.2% | [4] 17.6% | [5] 5.7% | [6] 27.1%

CCOc1ccc2c(c1)c(C)cc(C)[n+]2CC
inactive: [1] 4.45% | [2] -41% | [3] -13.2% | [4] -7.9% | [5] 13% | [6] -3.4%

OCCNc1ccccc1
inactive: [1] 31.9% | [2] 11.4% | [3] 2.75% | [4] 11.1% | [5] 6.3% | [6] 9.7%

COc1cc(CC#N)c([N+](=O)[O-])cc1OC
inactive: [1] -3.15% | [2] -22.1% | [3] -12.8% | [4] -39% | [5] -14.2% | [6] 0.4%

Cc1ccc(O)c(N)c1
inactive: [1] 2.1% | [2] -12.5% | [3] -20.3% | [4] 2.35% | [5] -9.6% | [6] 0.95%

NC(=O)NCCO
inactive: [1] -17.5% | [2] 4.1% | [3] 13.8% | [4] -18.6% | [5] -6.05% | [6] 13.3%

Cc1ccc(OC(=O)c2ccccc2)cc1
inactive: [1] 9.3% | [2] -9.65% | [3] -18.6% | [4] -6.75% | [5] -8.6% | [6] -14.6%

Cc1ccc(C)c(CCO)c1
inactive: [1] -22.1% | [2] -38.5% | [3] -30.5% | [4] -2.9% | [5] -21.4% | [6] -7.3%

NC(=S)N/N=C/c1ccc(OC(=O)COc2ccccc2)cn1
inactive: [1] -2.8% | [2] -13.4% | [3] 14.3% | [4] 7.45% | [5] -11% | [6] 9.9%

Cc1ccccc1CC(N)C(=O)O (stereo not given)
inactive: [1] 2.95% | [2] 10.7% | [3] 2.7% | [4] -15.2% | [5] 8.85% | [6] 1.85%

COc1cc(C(=O)N2CCN(c3ccccc3)CC2)c2ccccc2n1
inactive: [1] -3.8% | [2] 3.8% | [3] 10.7% | [4] 18.5% | [5] 9.2% | [6] 3.1%

O=C(O)c1ccccc1Cc1ccc2c(c1)CCCC2
inactive: [1] 17.4% | [2] 12.2% | [3] -4.6% | [4] -28.9% | [5] 25.7% | [6] 47.3%

O=S(=O)(O)C(C(I)I)S(=O)(=O)O
inactive: [1] -0.15% | [2] -19.8% | [3] -3.35% | [4] -34.5% | [5] -6.85% | [6] -7.6%

CCNc1ncnc2[nH]ncc12
inactive: [1] -8.2% | [2] -6.45% | [3] -5.6% | [4] -13.8% | [5] 3.9% | [6] -5.3%

NNC(=O)N/N=C1\C(=O)N(c2nccs2)C(=O)C(=O)C1c1nc2ccccc2s1 (stereo not given)
inactive: [1] -26.1% | [2] -21.8% | [3] -33% | [4] 10.8% | [5] -5.15% | [6] -19.4%

COC1OC(C(COC(C)=O)OC(C)=O)C(OC(C)=O)C(OC(C)=O)C1OC(C)=O (stereo not given)
inactive: [1] 13.8% | [2] 1.75% | [3] 4.35% | [4] -46.5% | [5] 52.2% | [6] -14.8%

C#CCSc1nnnn1-c1ccccc1
inactive: [1] -0.6% | [2] -19.9% | [3] 22.2% | [4] 19.4% | [5] 15.8% | [6] 12.4%

Oc1ccc2ccccc2c1CN1CCOCC1
inactive: [1] 26.9% | [2] 5.4% | [3] 32.9% | [4] 27.9% | [5] 15.1% | [6] 19%

CSCC[C@@H]1C(=O)N(C)[C@H](C(C)(C)C)N1C(=O)c1ccccc1
inactive: [1] -0.9% | [2] -12.4% | [3] -7.05% | [4] 0.6% | [5] 44.7% | [6] -13.4%

C=CCS(C)(=O)=O
inactive: [1] -13.8% | [2] -18.6% | [3] -11.8% | [4] 5.7% | [5] -0.8% | [6] -3.65%
